Cruzain noTriton: blocks cruzain activity in detergent-free assay | P25779 | purified cruzain, Z-FR-AMC fluorescence, no detergent | Potency, µM, usual class: inhibitors | 200,000 tested, 2.3% active; further: nearly all actives have a fitted effect of over 40% in size
Target sequence (P25779 123-467 limits assumed): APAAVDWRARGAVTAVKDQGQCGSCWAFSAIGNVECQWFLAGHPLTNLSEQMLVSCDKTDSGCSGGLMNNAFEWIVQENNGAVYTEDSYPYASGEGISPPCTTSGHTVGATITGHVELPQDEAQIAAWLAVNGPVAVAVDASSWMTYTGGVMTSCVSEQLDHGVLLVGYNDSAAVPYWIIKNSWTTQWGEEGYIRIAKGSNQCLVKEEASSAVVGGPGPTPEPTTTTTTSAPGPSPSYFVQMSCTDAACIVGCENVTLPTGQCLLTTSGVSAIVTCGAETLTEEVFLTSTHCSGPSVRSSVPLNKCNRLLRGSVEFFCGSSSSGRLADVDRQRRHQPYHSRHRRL
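Detergent-free condition (0.00005% Triton X-100) in acetate buffer pH 5.5 with DTT. 1.5 nM enzyme and compound were pre-mixed 15 min, then 2 uM Z-FR-AMC substrate added; reaction progress from fluorescence change between first and third reads (60 s).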
NS1 inh: influenza NS1 inhibition; AID 2326; 270,000 tested, 0.4% active; Potency, µM (highest dose often 46.1 µM); calls by dose curve; further: actives are rising curves; nearly all actives have a fitted effect of over 50% in size
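Read-out: OD600 growth recovery of NS1-expressing budding yeast. Cells grown overnight at 30C in -URA glucose medium, washed, resuspended and diluted 1:100 in 2% galactose assay medium, pH 6.0. Same strain lacking NS1 served as positive control.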
Cruzain inh Det: inhibitors of Trypanosoma cruzi cruzain with detergent. P25779. purified cruzain, Z-FR-AMC fluorescence, 0.01% Triton. Potency, µM, hits mostly inhibitors. 200,000 tested, 0.43% active; further: nearly all actives have a fitted effect of over 40% in size
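In this qHTS format, compounds are incubated with 1.5 nM cruzain for 15 min at room temperature before 2 uM Z-FR-AMC is added. Release of AMC is followed at 360/450 nm, and progress is taken as the 60 s fluorescence difference.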
NS1 inh valid: validation of influenza NS1 protein function inhibitors | influenza NS1 function cell assay, 15-point titration | activity change, negative = inhibition, % at 32.9 µM | 1,400 tested, under 10 active | shares compounds with NS1 inh; calls by dose curve
Flu PR8 replic: influenza virus titer reduction, NS1 project. shares compounds with NS1 inh. MDCK infected influenza A/PR/8/34, virus titer TCID50; hits give low values. virus titer (log TCID50), log10 TCID50 at 5 µM. 95 tested, 30% active; call rule not given here
Numbers stand for hits. This excerpt belongs to a sample that is enriched for hits. Unless noted, the call rests on the fitted dose curve; in most records, active means well fitted curve in the direction sought with a large enough effect; inconclusive means small, poorly fitted or top-dose-only effect, or another doubt; inactive means no such curve, though single readings can be large; an effect the other way counts as inactive or inconclusive.

For COc1cc(-c2ccc(NC(C)=O)c(OC)c2)ccc1NC(C)=O the results were NS1 inh inactive.
Screening Cn1c(O)c(C=NCc2ccco2)c(=O)n(C)c1=O returned Cruzain noTriton inactive, NS1 inh 8.91µM, Cruzain inh Det inactive and NS1 inh valid inactive.
For CC(CCC(=O)O)(c1cc(Br)c(O)c(Br)c1)c1cc(Br)c(O)c(Br)c1 the results were Cruzain noTriton inactive, NS1 inh inactive and Cruzain inh Det inactive.
For O=c1oc2ccccc2n1CCCOc1ccccc1Cl the results were Cruzain noTriton inactive and Cruzain inh Det inactive.
`CC(=O)CC(=O)Nc1cccc2c1CCCC2` gave Cruzain noTriton inactive, NS1 inh inactive and Cruzain inh Det inactive.
`c1cncc(CNc2cc(-c3ccc4c(c3)OCO4)ncn2)c1` gave Cruzain noTriton inactive and Cruzain inh Det inactive.
Screening O=C(COc1ccc(/C=N/NS(=O)(=O)c2ccccc2)cc1)Nc1cccc(Cl)c1 returned Cruzain noTriton inactive, NS1 inh inactive and Cruzain inh Det inactive.
`COC(=O)c1c(-c2cc(OC)c(OC)c(OC)c2)c2ccc(OCc3ccccn3)cc2c(=O)n1-c1ccc(N)cc1` gave Cruzain noTriton inconclusive, NS1 inh inactive and Cruzain inh Det inactive.
For CCCC(=O)Nc1cccc2c1CCCC2 the results were Cruzain noTriton inactive, NS1 inh 5.6µM, Cruzain inh Det inactive and NS1 inh valid inactive.
For CCCC(c1nnnn1CCC(C)C)N1CCC(C(N)=O)CC1 (configuration not stated) the results were Cruzain noTriton inactive, NS1 inh 1.1µM, Cruzain inh Det inactive and NS1 inh valid inactive.
Cc1cc(C)c2nc(NC(=O)c3cccc(S(=O)(=O)N4CCc5ccccc54)c3)sc2c1 was read as Cruzain noTriton 4µM, NS1 inh 18µM, Cruzain inh Det inactive and NS1 inh valid inactive.
CN(C)S(=O)(=O)c1cc(NC(=O)CSc2ncc(C(F)(F)F)cc2Cl)ccc1Cl was read as Cruzain noTriton inactive, NS1 inh 13µM, Cruzain inh Det inactive and NS1 inh valid inactive.
Cc1ccc(NC(=O)Cn2cnc3c(oc4ccccc43)c2=O)cc1Cl was read as Cruzain noTriton inconclusive and Cruzain inh Det inactive.
Screening COC(=O)Cn1ccc(-c2ccc(Cl)cc2)c(C#N)c1=O returned NS1 inh inactive.
Screening Cc1nn(-c2ccccc2)c(OC(=O)c2ccccc2Br)c1S(=O)(=O)c1ccccc1 returned Cruzain noTriton inactive and Cruzain inh Det inactive.
For CN(Cc1ccccc1)C(=O)C1CCN(S(=O)(=O)c2ccc3c(c2)oc(=O)n3C)CC1 the results were Cruzain noTriton inconclusive and Cruzain inh Det inactive.
For O=C(NCc1ccco1)c1ccc2c(c1)N(Cc1ccc(Cl)cc1)C(=O)c1ccccc1S2 the results were Cruzain noTriton inconclusive and Cruzain inh Det inactive.
`COC(=O)c1c(NC(=O)CN2CCCC(C)C2)c2c(C)cccc2n1C` (configuration not stated) gave Cruzain noTriton inactive, NS1 inh 5.01µM, Cruzain inh Det inactive and NS1 inh valid inactive.
For O=C(CSc1nc(-c2ccccc2)c(-c2ccccc2)o1)Nc1nncs1 the results were Cruzain noTriton inactive, NS1 inh inactive and Cruzain inh Det inactive.
Cc1ccc(NC(=O)c2cc(NC(=O)C3CC=CCC3C(=O)O)ccc2N2CCOCC2)cc1 (configuration not stated) was read as Cruzain noTriton inactive, NS1 inh 7.9µM, Cruzain inh Det inactive and NS1 inh valid inactive.
`CCCN(CC1CC1)c1nc(N)c(C#N)c(CC#N)c1C#N` gave Cruzain noTriton inactive, NS1 inh inactive and Cruzain inh Det inactive.
For O=C(NCc1ccc2[nH]c3c(c2c1)CCCC3)c1ccc(S(=O)(=O)N2CCOCC2)cc1 the results were Cruzain noTriton inactive, NS1 inh inconclusive and Cruzain inh Det inactive.
Screening CC(=O)N1CCN(CC(=O)c2ccc(Br)cc2)CC1 returned Cruzain noTriton inactive, NS1 inh inactive and Cruzain inh Det inactive.
Screening CC(=NCc1ccco1)c1c(O)n(C)c(=O)n(C)c1=O returned Cruzain noTriton inactive, NS1 inh inactive and Cruzain inh Det inactive.
Screening O=C(Nn1c(SCc2cccc([N+](=O)[O-])c2)nc2ccccc2c1=O)c1ccccc1 returned Cruzain noTriton inactive, NS1 inh 14µM, Cruzain inh Det inactive and NS1 inh valid inactive.

Bioassay records (PubChem BioAssay)
